# Measured values: the supplement of paper PMC11417369
# ± gives the standard deviation of the averaged measurements. Over roughly 25,000 sequences, “ln(normalized median fluorescence intensity)” has its median near 8.6; the highest 2% begin near 10. The sample as a whole holds a higher share of the highest values than the screen did.
# System: PfAP2-EXP AP2 domain (GST-tagged)
# Experiment: gcPBM binding intensity (ln(normalized median fluorescence intensity)); higher = stronger DNA binding
# Summary of the method: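 GST-tagged P. falciparum DNA-binding domains produced in E. coli were incubated for 1 h on an Agilent 4 × 180k array of primer-extended double-stranded 36-bp intergenic genomic probes with negative controls. Binding intensity is the highest Masliner-normalised natural-log median intensity across replicate spots of either probe orientation, with bound protein detected by Alexa488 anti-GST antibody at 488 nm.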
row,Sequence,gcPBM binding intensity (ln)
1,GTAGTAATAAATCTAGTGCATTATATATAACAAAAA [GTGCAC_site9803],8.81 ± 0.3
2,TTTTTATATATATTCTCACACACTTTTTATTTTAAC [CACACA_site657],8.7 ± 0.46
3,AAAAAAATCACATAATATACTTTATTTTATTTTGTA [GTGCAC_negctrl_site562],7.89 ± 0.33
4,GTGTTTTTTTTAGATTGTACATATATATATATATAT [XGTACX_site4562],10.3 ± 0.33
5,ATATAAATAAAAAAAAAAAAAAAAAAAAAAAAAAAA [CACACA_negctrl_site972],8.01 ± 0.43
6,TATAATATATTTATATGTACTTATTTATTTATATAT [XGTACX_site6519],8.39 ± 0.34
7,ATAAAAACATAAAAATGTACATATATATATATATAT [XGTACX_site7165],10.1 ± 0.25
8,AATTATAAAAAAAAAAAAAAAAAAAAAAACTAAATG [CACACA_negctrl_site1379],8.11 ± 0.47
9,TGTATAATATTTGGTGCACACAAATTAACAACTGTT [CACACA_site9245],9.21 ± 0.32
10,CACATAAAATAAGGTGCATGCAAACGAGAAAATAAA [TGCATGCA_site75],10.5 ± 0.11
11,AAGACAATATATGCAGTGCATATACATACATATATA,8.65 ± 0.25
12,AAGCATCCTACTGATTGTACATATATATATATATAT [XGTACX_site2150],10.2 ± 0.3
13,TGTATAATCATATATACACACACATATATATATATA [CACACA_site8674],10.1 ± 0.24
14,ATATATATATATATATGTACTTATTTATTTTATATA [XGTACX_site8810],10.2 ± 0.24
15,GGCATACACAGACACACACACACACCCACATATATA [CACACA_site591],8.79 ± 0.4
16,CCTAATTTTATTAGGGTGCATTTTTAGTTAAATATA,8.48 ± 0.27
17,ATAAAAAAAAGAAAAACACACACATATATATATATA [CACACA_site8243],10.2 ± 0.16
18,AAAATTATATTTTATAGAAATTTAAATAAATATATA [GTGCAC_negctrl_site199],8.01 ± 0.38
19,AATATTTTAAATATTGCATGCAATGAAAAATGTAAA [TGCATGCA_site139],10.2 ± 0.31

row,Sequence,gcPBM binding intensity (ln)
1,AATAAAATATAAACATTATATATATATATATATATA [GTGCAC_negctrl_site58],10.3 ± 0.38
2,TAATATTAATCCTAGTGTACATTAATTTATATGTAT [XGTACX_site3583],8.51 ± 0.45
3,AATATTTAAGTACTGGTGCGTGTATATAATGATTAA [GTGCAC_site9633],8.665 ± 0.078
4,ATATTTATGACCGTACGTACCTAACAATACAATCAA [XGTACX_site4511],8.67 ± 0.099
5,TAATATAATATATAGGTGCAATATTAACAAAAATTT,8.63 ± 0.085
6,AAAAATATTATAAGCACACATATATATATATATATA [CACACA_site2458],10.3 ± 0.28
7,AAAATTTATATAAGCACACAAATATATATTTATATC [CACACA_site3291],8.55 ± 0.47
8,TATATACATTTATGTACACACACATATATGTATATT [CACACA_site8971],8.59 ± 0.34
9,AACAGATAATATAAAAAAAAAAAAAAAAATAATTAA [GTGCAC_negctrl_site69],8.07 ± 0.53
10,TTGATTAAAATTAGTACACACAAAATACATGCGGGG [CACACA_site5284],9.2 ± 0.3
11,AAAATACCCGGACACACACACATATATATATATATT [CACACA_site6137],8.83 ± 0.31
12,ATATATTATTTCTAGTGTACATACCCATATATAATA [XGTACX_site8902],8.97 ± 0.33
13,AAAAAAAAAAAAAAAAAAAAAAAAATATATATATAT [CACACA_negctrl_site436],10 ± 0.31
14,AAAAAAAAAAAAAACACACACATATATATATATATA [CACACA_site1891],10.2 ± 0.3
15,TGAAATGATATATAAACACACATATATAAATATGTA [CACACA_site7616],8.18 ± 0.42
16,TTTTGTTCTAATATGGGAACATAAATATTAAATATA [CACACA_negctrl_site1787],8.22 ± 0.45
17,AGGATAATATACAAAAGTACATAAAACTAAAAAAAC [XGTACX_site605],9.01 ± 0.24
18,AATTGGAAGAAAAAAAAGGAAGGAAAGTTATTACAT [GTGCAC_negctrl_site74],8.62 ± 0.41
19,CTCATCCTTACATACACACACATATATATATATATA [CACACA_site103],10.2 ± 0.29

row,Sequence,gcPBM binding intensity (ln)
1,ATAAAATAAAATAAAAGTACATAAATATATATATAT [XGTACX_site6110],9.83 ± 0.28
2,AAATATTTTTTAATTGTTCACTTGGTGGATCATTAA [CACACA_negctrl_site922],8.28 ± 0.28
3,TTTAAATAAAATATTACACACTTAGAAAAATATATA [CACACA_site3663],8.38 ± 0.28
4,GTATGTTTAATTTTAGTGCAATTATAAATATTTTAA [GTGCAC_site9531],8.62 ± 0.18
5,AAGAAAAACTTATATATATATATATATATATATATA [TGCATGCA_negctrl_site466],10.3 ± 0.29
6,ATATATATATATATATGTACACATATATATACTCAC [XGTACX_site8043],10 ± 0.4
7,TTTTATTAATATTGCATGCACACTATATAATAATTG [CACACA_site1049],10.02 ± 0.064
8,ATATAATTCAAATACAGTACATATACAATATATACA [XGTACX_site1191],8.21 ± 0.3
9,TTTTAAACAAGACACACACACATATATATATATATA [CACACA_site925],10.2 ± 0.35
10,AACATATAAATAAACTGTACATATATATATATATAT [XGTACX_site1056],10.1 ± 0.39
11,CGCTCTCTTTAATATTGTACATATATATTATATATA [XGTACX_site7017],8.77 ± 0.35
12,AAATTCATATGAATTTGTACGGACATAAATATCTTC [XGTACX_site1838],8.62 ± 0.33
13,ATATATATATATATATGTACATATATATTGTTGATC [XGTACX_site8893],10.1 ± 0.26
14,TACATTTAAAAAAAAACACACATATTTATATTTATA [CACACA_site7236],8.01 ± 0.49
15,AATATGTCTATATTTTTTATATGGAAATATTATAAA [GTGCAC_negctrl_site700],7.92 ± 0.39
16,AAATATAAAAAAAATATATAATTTTTACATCGAATT [CACACA_negctrl_site544],8.24 ± 0.38
17,TACAAAAAAATAAAAAAAATTAAATAAATAAATATA [CACACA_negctrl_site45],8.17 ± 0.37
18,ATATAATATATTTTCACACATATTTTATGATGATAA [CACACA_site5614],8.3 ± 0.42
19,AATGATACACATATATGTACATATATATATATATAT [XGTACX_site5391],10 ± 0.58
